This is an account of results in PubChem BioAssay (NCI).

Compounds without any hit were thinned out: in the full panel of roughly 83,000, 20% have a hit.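 Growth was measured after 48 h exposure to one concentration of compound in 96-well plates. Values under 10 count as active.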 Calls of active or inactive are those of the source.

One assay concerns T-47D breast. The assay can be described thus: NCI-60 one-dose screen, 48 h (100 = growth as untreated, 0 = no growth, -100 = all killed). As to conditions: 10 µM unless noted.
On to `O=[N+]([O-])c1ccc(Sc2nc(Cl)nc(NC3CCCC3)n2)cc1`, for which the growth is -35.4% [100 µM] (active).
On to `Cc1c(C(N)=O)sc2ncn(CC(=O)NN=C3CCCCC3)c(=O)c12`, for which the growth is 103% (inactive).
Same read-out and setting: the value for `CC1=C(O)C(=O)CC1` was 103% (inactive).
Same read-out and setting: the value for `CCOC(=O)C1C(=O)C=C(c2cc(OC)c(OC)c(OC)c2)CC1c1sc(N(C)Cc2ccccc2)nc1Cl` (stereo unspecified) was 66.6% (inactive); that for `COc1cc(C2CC(c3ccccc3)=NN2C=O)ccc1Oc1nc2c(c(=O)n(C)c(=O)n2C)n1C` (stereo unspecified) was 69.7% (inactive); that for `O/N=C1\c2ccccc2-c2ccc(Br)cc21` was 97.2% (inactive).
On the same count and under the same terms, the value for `COc1ccc2c(c1)OC1=C(C(=O)OC1)C2c1cc(OC)c2c(c1)OCCO2` (stereo unspecified) was 60.2% (inactive).
For the molecule `CN1CCC2(CC1)N=C(SCC(=O)Nc1cnc3ccccc3c1)C(c1ccc(Br)cc1)=N2`, the growth was 10.5% (inactive).
The same measure, in the same setting: the value for `Clc1ccc(C2=NN[C@H](c3cn(-c4ccccc4)nc3-c3ccccc3)C2)cc1` was 46.4% (inactive); that for `COc1cc(C)c(Cl)cc1C1=NN(c2ccc(S(N)(=O)=O)cc2)C(/C=C/c2ccccc2)C1` (stereo unspecified) was 17.5% (inactive).
The same measure, in the same setting: the value for `Clc1ccc(-c2cnc3nonc3n2)s1` was 58.4% (inactive); that for `CN1C(=O)NC(Cc2c[nH]c3c(Cl)cccc23)C1=O` (stereo unspecified) was 111% (inactive).
On the same count and under the same terms, the value for `COc1ccc(C(=O)N2N=C(c3ccc(F)cc3)CC2c2cn(-c3ccccc3)nc2-c2ccccc2)cc1` (stereo unspecified) was 50.6% (inactive); that for `CN(C)c1ccc(C2(Cl)c3ccccc3N(C)c3ccccc32)cc1` was 33.5% (inactive).
In the case of `CC(=O)c1ccc(Br)c([N+](=O)[O-])c1`, the growth was 104% (inactive).
Turning to `Cc1ccc(C(=O)CC(=O)C(F)(F)C(F)(F)C(F)(F)F)s1`, the growth was 108% (inactive).
For `COc1cc2c(cc1OC)-c1cc(OC)c(OC)cc1C(CN(C)C)C2` (stereo unspecified), the growth is 69.3% [100 µM] (inactive).
In the case of `CCOC(=O)C1OC2(CCCC2)OC1C(=O)OCC` (stereo unspecified), the growth was 98.4% (inactive).
As for `CCCCCCCCCCCCCCCCCC(=O)[O][Sn]([CH2]CCC)([CH2]CCC)[CH2]CCC`, the growth is -78.9% (active).
For `FC(F)(F)c1nn[nH]n1`, the growth is 101% (inactive).
Still for that read-out and setting: the value for `COc1cc(OC)c(Cl)cc1N` was 98.8% (inactive); that for `O=C1N(Cc2ccccc2Cl)c2ccccc2C12NN=C(c1ccccc1)S2` (stereo unspecified) was 72.3% (inactive).
For the molecule `N/C(=N\OC(=O)c1ccccc1)C(Cc1ccccc1)C(=O)NOC(=O)c1ccccc1` (stereo unspecified), the growth is 76.1% (inactive).
Same read-out and setting: the value for `Nc1ccc(C2=NNC(=O)Cc3cc4c(cc32)OCCO4)cc1Cl` was 44.2% (inactive); that for `COc1ccc2nc3ccccc3c(NCc3ccc(Cl)cc3)c2c1` was 49.3% (inactive).
Same read-out and setting: the value for `COC1(OC)C2(Cl)CCC1(Cl)C(Cl)=C2Cl` was 98.3% (inactive); that for `O=C(NCCN1CCCCC1)n1cc(-c2ccncc2)c(-c2ccc(Cl)c(O)c2)n1` was 79.2% (inactive); that for `CC(=O)N1N=C(C2C(=O)N(C)C(=O)N(C)C2=O)CC1c1ccccc1C(=O)O` (stereo unspecified) was 95.4% (inactive).
As for `c1cc(C2CCCCC2)ccc1-c1cnc2nonc2n1`, the growth was 20.7% (inactive).
The same measure, in the same setting: the value for `COc1ccc(-c2nc3c(c(-c4ccc(Cl)cc4)nn3-c3ccccc3)c(-c3ccc(O)cc3)c2C#N)cc1` was 24.6% (inactive); that for `c1ccc(-c2nnn(-c3ccccc3)n2)cc1` was 108% (inactive); that for `CC(C)c1nc2ccccc2n1CC(=O)N/N=C/c1cccc(O)c1` was 103% (inactive).
Take `N#Cc1ccc(-c2ccc(-c3cccs3)o2)cc1F`: the growth was 23.7% (inactive).
With `CCN1C(=O)N(CC)C2C1NN=c1s/c(=C\c3ccco3)c(=O)n12` (stereo unspecified), the growth is 27.8% (inactive).
Still for that read-out and setting: the value for `O=C(O)C(CCc1ccccc1)NCc1ccccc1` (stereo unspecified) was 96.3% (inactive); that for `CN1C2CCC1/C(=C\c1ccc(Cl)cc1)C(=O)/C2=C/c1ccc(Cl)cc1` was 59.7% (inactive); that for `Cc1cccc(/C=N/n2c(-c3ccc(Cl)cc3)nc3c(Br)cc(Br)cc3c2=O)c1` was 44.4% (inactive).
The same measure, in the same setting: the value for `ClC1(Cl)C2CCCCCCC21` (stereo unspecified) was 108% (inactive).

The next assay concerns BT-549 breast. Described as above. As to conditions: 10 µM unless noted.
Turning to `O=[N+]([O-])c1ccc(Sc2nc(Cl)nc(NC3CCCC3)n2)cc1`, the growth is -97.1% [100 µM] (active).
On the same count and under the same terms, the value for `Cc1c(C(N)=O)sc2ncn(CC(=O)NN=C3CCCCC3)c(=O)c12` was 99.4% (inactive); that for `CC1=C(O)C(=O)CC1` was 89% (inactive).
Same read-out and setting: the value for `CCOC(=O)C1C(=O)C=C(c2cc(OC)c(OC)c(OC)c2)CC1c1sc(N(C)Cc2ccccc2)nc1Cl` (stereo unspecified) was 92.1% (inactive); that for `COc1cc(C2CC(c3ccccc3)=NN2C=O)ccc1Oc1nc2c(c(=O)n(C)c(=O)n2C)n1C` (stereo unspecified) was 95.7% (inactive).
Same read-out and setting: the value for `O/N=C1\c2ccccc2-c2ccc(Br)cc21` was 115% (inactive); that for `COc1ccc2c(c1)OC1=C(C(=O)OC1)C2c1cc(OC)c2c(c1)OCCO2` (stereo unspecified) was 24.6% (inactive).
As for `CN1CCC2(CC1)N=C(SCC(=O)Nc1cnc3ccccc3c1)C(c1ccc(Br)cc1)=N2`, the growth is 59.4% (inactive).
Consider `Clc1ccc(C2=NN[C@H](c3cn(-c4ccccc4)nc3-c3ccccc3)C2)cc1`, for which the growth was 92.7% (inactive).
On to `COc1cc(C)c(Cl)cc1C1=NN(c2ccc(S(N)(=O)=O)cc2)C(/C=C/c2ccccc2)C1` (stereo unspecified), for which the growth is 107% (inactive).
For the molecule `Clc1ccc(-c2cnc3nonc3n2)s1`, the growth was 93.8% (inactive).
Still for that read-out and setting: the value for `CN1C(=O)NC(Cc2c[nH]c3c(Cl)cccc23)C1=O` (stereo unspecified) was 118% (inactive).
Turning to `COc1ccc(C(=O)N2N=C(c3ccc(F)cc3)CC2c2cn(-c3ccccc3)nc2-c2ccccc2)cc1` (stereo unspecified), the growth is 77.3% (inactive).
Same read-out and setting: the value for `CN(C)c1ccc(C2(Cl)c3ccccc3N(C)c3ccccc32)cc1` was 71.9% (inactive); that for `CC(=O)c1ccc(Br)c([N+](=O)[O-])c1` was 99.7% (inactive).
With `Cc1ccc(C(=O)CC(=O)C(F)(F)C(F)(F)C(F)(F)F)s1`, the growth was 103% (inactive).
For the molecule `COc1cc2c(cc1OC)-c1cc(OC)c(OC)cc1C(CN(C)C)C2` (stereo unspecified), the growth was 45.8% [100 µM] (inactive).
The same measure, in the same setting: the value for `CCOC(=O)C1OC2(CCCC2)OC1C(=O)OCC` (stereo unspecified) was 98.9% (inactive).
On to `CCCCCCCCCCCCCCCCCC(=O)[O][Sn]([CH2]CCC)([CH2]CCC)[CH2]CCC`, for which the growth is -94.3% (active).
The same measure, in the same setting: the value for `FC(F)(F)c1nn[nH]n1` was 109% (inactive); that for `COc1cc(OC)c(Cl)cc1N` was 123% (inactive).
For `O=C1N(Cc2ccccc2Cl)c2ccccc2C12NN=C(c1ccccc1)S2` (stereo unspecified), the growth was 70% (inactive).
The same measure, in the same setting: the value for `N/C(=N\OC(=O)c1ccccc1)C(Cc1ccccc1)C(=O)NOC(=O)c1ccccc1` (stereo unspecified) was 26.4% (inactive); that for `Nc1ccc(C2=NNC(=O)Cc3cc4c(cc32)OCCO4)cc1Cl` was 48.5% (inactive).
For `COc1ccc2nc3ccccc3c(NCc3ccc(Cl)cc3)c2c1`, the growth is 50.2% (inactive).
With `COC1(OC)C2(Cl)CCC1(Cl)C(Cl)=C2Cl`, the growth was 117% (inactive).
On the same count and under the same terms, the value for `O=C(NCCN1CCCCC1)n1cc(-c2ccncc2)c(-c2ccc(Cl)c(O)c2)n1` was 68.9% (inactive); that for `CC(=O)N1N=C(C2C(=O)N(C)C(=O)N(C)C2=O)CC1c1ccccc1C(=O)O` (stereo unspecified) was 91.8% (inactive).
With `c1cc(C2CCCCC2)ccc1-c1cnc2nonc2n1`, the growth was 9.82% (active).
As for `COc1ccc(-c2nc3c(c(-c4ccc(Cl)cc4)nn3-c3ccccc3)c(-c3ccc(O)cc3)c2C#N)cc1`, the growth was 54.4% (inactive).
Same read-out and setting: the value for `c1ccc(-c2nnn(-c3ccccc3)n2)cc1` was 87.5% (inactive); that for `CC(C)c1nc2ccccc2n1CC(=O)N/N=C/c1cccc(O)c1` was 99.7% (inactive).
Turning to `N#Cc1ccc(-c2ccc(-c3cccs3)o2)cc1F`, the growth is 78% (inactive).
Still for that read-out and setting: the value for `CCN1C(=O)N(CC)C2C1NN=c1s/c(=C\c3ccco3)c(=O)n12` (stereo unspecified) was 53.9% (inactive); that for `O=C(O)C(CCc1ccccc1)NCc1ccccc1` (stereo unspecified) was 47.4% (inactive).
The same measure, in the same setting: the value for `CN1C2CCC1/C(=C\c1ccc(Cl)cc1)C(=O)/C2=C/c1ccc(Cl)cc1` was 70.6% (inactive); that for `Cc1cccc(/C=N/n2c(-c3ccc(Cl)cc3)nc3c(Br)cc(Br)cc3c2=O)c1` was 88% (inactive).
In the case of `ClC1(Cl)C2CCCCCCC21` (stereo unspecified), the growth was 101% (inactive).
